PubChem BioAssay AID1850 (Southern Research Specialized Biocontainment Screening …, 2009)
Where “and” joins values, the source holds several entries; their conditions need not be identical. Equal entries are not always repeated. Out of some 310,000 compounds screened, about 1,000 (0.32%) were called active. The rule behind the calls is not given here. The list is a sample of the results. Measured potencies and affinities stand elsewhere.

Experiment: PhoP regulon inhibitors, Salmonella typhi PhoP promoter GFP reporter, confirmatory (AID 1850);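 note: 0% = induced wells with vehicle and 100% = uninduced wells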
Conditions: fluorescence, 4 h, at 50 µM, stronger effect = higher value

| SMILES | inhibition |
| --- | --- |
| O=C(Nc1ccccc1F)Oc1cccc(OC(=O)Nc2ccccc2F)c1 | 5.4% (inactive) |
| CS(=O)(=O)Nc1ccc(C(=O)Nc2ccc(S(=O)(=O)N3CCCC3)cc2)cc1 | -7.4% (inactive) |
| O=C1Nc2ccc(S(=O)(=O)N3CCCC3)c3cccc1c23 | -4.45% (inactive) |
| CC(=O)c1ccc(N=Nc2ccc(N(C)C)cc2)cc1 | 6.87% (inactive) |
| CCN(CC(=O)NCCN1CCOCC1)S(=O)(=O)c1ccc(F)cc1 | 5.57% (inactive) |
| C/C(=N\NC(=O)C(O)c1ccccc1)c1ccc(Cl)s1 (stereo unspecified) | -5.86% (inactive) |
| CN(C)C(=S)NC(=O)c1cccc(Cl)c1 | -16.5% (inactive) |
| O=C(Nc1ccc(C(=O)O)cc1)/C(=C\C=C\c1ccccc1)NC(=O)c1cccc(Br)c1 | 9.6% (inactive) |
| O=[N+]([O-])c1ccc(O)c(/C=N/n2cnnc2)c1 | 16.7% (inactive) |
| Cc1cc(C)n(/N=C/c2cccc([N+](=O)[O-])c2)c(=O)c1 | -0.547% (inactive) |
| Cc1cc(C)n(/N=C/c2ccccc2O)c(=O)c1 | -10.2% (inactive) |
| Cc1cc(C)n(/N=C/c2c[nH]c3ccccc23)c(=O)c1 | 2.25% (inactive) |
| C/C1=C\CCC2C(/C=C(\C)CC1)OC(=O)C2CN1CCCCC1 (stereo unspecified) | 5.15% (inactive) |
| CCOc1ccccc1NC(=O)C1CCN(S(=O)(=O)c2cccc3cccnc23)CC1 | 14.7% (inactive) |
| CCOC(=O)c1nnn(-c2nonc2-n2cccc2)c1CN1CCCCC1 | -6.4% (inactive) |
| Nc1cc(C(=O)O)c(Oc2ccc(Cl)cc2Cl)cc1C(=O)O | -3.01% (inactive) |
| O=C(O)/C=C/c1ccccc1Oc1ccc(Cl)cc1Cl | 4.42% (inactive) |
| COc1cc(C)ccc1NC(=O)c1ccc(S(=O)(=O)N2CCOCC2)cc1 | -3.12% (inactive) |
| c1ccc(C(c2ccccc2)N2CCN(Cc3nc(-c4cnccn4)no3)CC2)cc1 | -8.94% (inactive) |
| O=c1c([N+](=O)[O-])c(N2CCCCCC2)c2ccccc2n1-c1ccccc1 | 4.43% (inactive) |
| CCn1cc(C(=O)O)c(=O)c2cc(F)c(N3CCN(C(=S)NC(=O)c4ccc(OC)cc4)CC3)cc21 | -3.45% (inactive) |
| CCn1cc(C(=O)O)c(=O)c2cc(F)c(N3CCN(S(=O)(=O)c4ccc(Br)cc4)CC3)cc21 | 2.97% (inactive) |
| CCn1cc(C(=O)O)c(=O)c2cc(F)c(N3CCN(S(=O)(=O)c4ccc(NC(=O)OC)cc4)CC3)cc21 | 3.45% (inactive) |

| SMILES | inhibition |
| --- | --- |
| O=C(O)c1cc(CN2CCOCC2)oc1-c1ccccc1 | 2.28% (inactive) |
| Cc1ccc(C(=O)C(C)OC(=O)Cn2cnc3c2c(=O)n(C)c(=O)n3C)cc1 (stereo unspecified) | 2.25% (inactive) |
| COc1cc(CNc2cccc(C(=O)O)c2)cc(Br)c1OCC(=O)NC(C)(C)C | -9.24% (inactive) |
| COC(=O)c1cc(CN2CCN(c3ccccc3C)CC2)ccc1O | -3.53% (inactive) |
| Cc1ccc(-c2cc(=O)c3ccccc3[nH]2)cc1 | 10.7% (inactive) |
| COc1ccc(Cc2nc3ccccc3n2CC(=O)N/N=C/c2ccc(C)cc2O)cc1OC | -7.1% (inactive) |
| C/C(=N\NC(=S)NCc1ccccc1)c1ccc(Cl)s1 | 9% (inactive) |
| Cc1cc(C)n(-c2nncn2/N=C/c2ccccc2F)n1 | -6.07% (inactive) |
| O=C(Nc1ccccc1C(=O)N1CCOCC1)C1CC(=O)N(C2CCCC2)C1 (stereo unspecified) | -0.19% (inactive) |
| COc1ccc([N+](=O)[O-])cc1C(=O)NCCOc1ccc(Cl)cc1 | -0.6% (inactive) |
| CC(NCC(O)COC1CCC(C(C)(C)C)CC1)c1ccccc1 (stereo unspecified) | 0.36% (inactive) |
| COc1ccc(C2/C=C\CN(Cc3ccncc3)CC(=O)N2Cc2ccc(F)cc2)cc1 (stereo unspecified) | -5.33% (inactive) |
| COc1ccc(Cl)cc1C(=O)NCC(C)C | -5.89% (inactive) |
| O=C(CCC(=O)N1CCCCC1)Nc1nnc(C2CCCCC2)s1 | 8.14% (inactive) |
| CCCN1C(=O)/C(=C/c2cc(C)n(C)c2C)SC1=Nc1ccc(OC)cc1 | 0.64% (inactive) |
| CNC(=O)CC1C(=O)N(c2ccc(Cl)cc2)C(=S)N1CCc1ccc(OC)c(OC)c1 (stereo unspecified) | -0.64% (inactive) |
| O=C(NC1CCCC1)c1ccc(S(=O)(=O)N2CCOCC2)cc1 | -6.82% (inactive) |
| CCCCSCc1nc2ccccn2c1Br | 0.1% (inactive) |
| CCCOc1ccc(C(=O)NC(=S)N2CCN(c3cc4c(cc3F)c(=O)c(C(=O)O)cn4CC)CC2)cc1 | 15.1% (inactive) |
| CCn1cc(C(=O)O)c(=O)c2cnc(N3CCN(C(=S)NC(=O)c4ccc(Br)cc4)CC3)nc21 | 5.97% (inactive) |
| CCn1cc(C(=O)O)c(=O)c2cc(F)c(N3CCN(C(=S)NC(=O)c4ccc(F)c(F)c4)CC3)cc21 | 1.24% (inactive) |
| CCn1cc(C(=O)O)c(=O)c2cc(F)c(N3CCN(C(=S)NC(=O)c4ccc(F)cc4)CC3)cc21 | 9.94% (inactive) |
| CCn1cc(C(=O)O)c(=O)c2cc(F)c(N3CCN(S(=O)(=O)c4ccc5c(c4)OCCO5)CC3)cc21 | 9.21% (inactive) |

| SMILES | inhibition |
| --- | --- |
| CC(=O)N1CCN(c2cc3c(cc2F)c(=O)c(C(=O)O)cn3C2CC2)CC1 | 0.5% (inactive) |
| COc1ccc(NC(=O)C2CCCN(S(=O)(=O)c3ccccc3)C2)c(OC)c1 (stereo unspecified) | 0.45% (inactive) |
| O=C1C2CCCN2C(c2cccnc2)N1c1nccs1 (stereo unspecified) | 0.12% (inactive) |
| CCOc1cc(C(=O)Nc2nnc(S(=O)(=O)N3CCOCC3)s2)cc(OCC)c1OCC | -12.6% (inactive) |
| CCc1ccc(NC(=O)COC(=O)/C(=C/c2ccccc2OC)c2ccccc2)cc1 | -5.82% (inactive) |
| CCn1c(C)nnc1SCC(=O)Nc1ccc2c(c1)OCCO2 | 11.2% (inactive) |
| Cc1onc(-c2ccccc2)c1C(=O)N1CCC(CO)(Cc2ccccc2)CC1 | -9.9% (inactive) |
| CCC(=O)Nc1ccc2c(c1)nc(CCN1CCCCC1)n2C | 0.58% (inactive) |
| Nc1cnn(C2OC(CO)C(O)C2O)c(=O)n1 (stereo unspecified) | 2.98% (inactive) |
| NC(=O)c1ncn([C@@H]2O[C@H](CO)[C@@H](O)[C@H]2O)c1O | 4.75% (inactive) |
| Nc1ccn([C@@H]2O[C@H](CO)[C@@H](O)[C@@H]2O)c(=O)n1 | 1.39% (inactive) and -1.71% (inactive) |
| Nc1nc(F)nc2c1ncn2[C@@H]1O[C@H](CO)[C@@H](O)[C@@H]1O | -2.76% (inactive) |
| Nc1ccn([C@@H]2O[C@H](CO)[C@@H](O)C2O)c(=O)n1 (stereo partly specified) | 6.26% (inactive) |
| Nc1nc(Cl)nc2c1ncn2[C@@H]1O[C@H](CO)[C@@H](O)[C@H]1O | 19.8% (inactive) and 8.46% (inactive) |
| Cc1ccc(Cn2nnnc2CN2CCC(n3nnc4cc(C)ccc43)CC2)cc1 | -8.85% (inactive) |
| CCOC(=O)c1ccc(CNC(=O)c2n[nH]c(=O)c3ccccc23)o1 | -3.19% (inactive) |
| O=C(Nc1cccc(-c2nc3ccccc3s2)c1)c1ccc2c(c1)OCO2 | -3.82% (inactive) |
| COc1ccc(N=C2SCC(c3ccc([N+](=O)[O-])cc3)=NN2CCO)cc1 | 7.19% (inactive) |
| O=C(CN1CCN(S(=O)(=O)c2ccc(Br)cc2)CC1)N/N=C/c1ccco1 | -9.02% (inactive) |
| O=C(O)COCC(=O)N1CCN(c2cc(C(F)(F)F)nc3ccccc23)CC1 | 1.72% (inactive) |
| CC(=O)NCCC(=O)Nc1nc2c(ccc3ccccc32)s1 | 9.9% (inactive) |
| O=C(N/C(=C/c1ccco1)C(=O)N1CCCCCC1)c1ccccc1 | 2.51% (inactive) |
| O=C1c2ccccc2C(=O)N1CCCc1c[nH]c2ccccc12 | -2.4% (inactive) |

| SMILES | inhibition |
| --- | --- |
| O=C(NCc1cccc(C(F)(F)F)c1)C1CCCN(c2cnccn2)C1 (stereo unspecified) | 3.94% (inactive) |
| Cc1ccc2c(c1)[nH]c1c(N3CCN(Cc4ccccc4)CC3)ncnc12 | 6.98% (inactive) |
| Cc1ccc2[nH]c3c(N4CCN(Cc5ccccc5)CC4)ncnc3c2c1 | 11.1% (inactive) |
| Cc1ccc(NC(=O)c2ccc3snnc3c2)cc1 | -2.31% (inactive) |
| COc1ccccc1N1CCN(C(=O)CN2C(=O)c3ccccc3S2(=O)=O)CC1 | -8.97% (inactive) |
| Cc1cc(Nc2ccccc2O)c2ccccc2n1 | 6.66% (inactive) |
| Cc1cccc(NC(=S)N(C)C)c1C | 17.9% (inactive) |
| Cc1cc(Nc2ccccc2)nc2cc(O)ccc12 | 11.4% (inactive) |
| Cc1cccc(Nc2nc3ccccc3s2)c1C | -1.36% (inactive) |
| O=C(CSC1=NNC(c2ccccn2)S1)Nc1ccc(C(F)(F)F)cc1 (stereo unspecified) | 3.27% (inactive) |
| Cc1cc(C)c2cc(C(=O)N3CCC(C(=O)c4ccc(F)cc4)CC3)[nH]c2c1 | 2.06% (inactive) |
| O=C1c2ccccc2NC(c2ccccc2O)N1O (stereo unspecified) | -4.51% (inactive) |
| O=C(N/N=C\c1ccc(F)cc1)c1ccc(F)cc1 | 23.4% (inactive) |
| N/C(=N\N=C/c1ccc(Br)cc1)N/N=C\c1ccc(Br)cc1 | -6.33% (inactive) |
| CC(=O)Nc1ccc2c(c1)nc1n2CCSC1 | 11.9% (inactive) |
| Cc1cc(/C=C2\C(=O)NC(=O)N(c3ccc(Cl)cc3)C2=O)c(C)n1-c1cccc(C(=O)O)c1 | -15.1% (inactive) |
| Cc1ccc(/C=N/NC(=O)c2nnn(-c3nonc3N)c2CN(C)c2ccccc2)s1 | 0.97% (inactive) |
| Oc1ccccc1N=N/C(=N/Nc1ccccc1O)c1ccccc1 | -5.08% (inactive) |
| C/C(N=Nc1nc2ccccc2s1)=N\Nc1ccccc1O | 16.1% (inactive) |
| O=C(Cn1nc(C(F)F)cc1C(F)F)NNC(=S)Nc1ccc(F)cc1 | -9.87% (inactive) |
| O=C(Cn1nc(C(F)F)cc1C(F)F)NNC(=S)Nc1ccc(Cl)cc1 | 8.04% (inactive) |
| COC1(OC)N=C(N)C2(C#N)C(c3ccccc3)NC(C)=CC12C#N (stereo unspecified) | 22.3% (inactive) |
